Reference: the supplement of paper PMC10849652
Of roughly 8,800 targets only a part is listed; those with a hit were picked by preference. About 0.5% of all pairs of compound and target were hits.

Key:
Assay in all cases: log2 fold change, soluble protein after heating vs DMSO (PISA); higher = thermal stabilisation; K562 lysate, 10 uM; active = over 0.2 and 3.5 SD of the protein, either way, in both replicates (recomputed)
erlotinib = compound: C#Cc1cccc(Nc2ncnc3cc(OCCOC)c(OCCOC)cc23)c1 [erlotinib]
Procedure, shortened: (§1)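 Soluble protein was defined as the supernatant remaining after 21,000xg for 90 min, following pooling of heated aliquots and adjustment to 0.5% NP-40 at 4°C. Before that, crude K562 extract at 1 mg/mL protein in PBS pH 7.4 with 1 mM MgCl2 was treated with 10 μM compound for 30 min and heated for 3 min across 48°C-58°C. Quantification used TMTpro 16plex LC-MS/MS with channel sums equalised, and values are log-two fold changes in thermal stability relative to solvent controls from duplicates.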

[1] = compound: C/C(=N\NC(=O)C1=CC(=CC=C1)S(=O)(=O)N2CCOCC2)/C3=C(C=CC(=C3)Cl)O
Procedure, shortened: as §1

[2] = compound: C1=CC(=CC=C1C2=NC3=C(N2)C=C(C=C3)C(=O)N)OC4=CC=C(C=C4)Cl
Procedure, shortened: as §1

[3] = compound: C1=CC2=C(C=CC(=C2)/C=C\3/C(=O)NC(=NCC4=CC=CS4)S3)N=C1
Procedure, shortened: as §1

[4] = compound: C1=CC2=NC=CN=C2C=C1/C=C/3\C(=O)NC(=O)S3
Procedure, shortened: as §1

[5] = compound: C1=CC=C(C=C1)C2=NC(=C(N2)C3=CC=NC=C3)C4=CC(=C(C=C4)Cl)O
Procedure, shortened: as §1

[6] = compound: C1=CC=C2C(=C1)C3=NNC4=CC=CC(=C43)C2=O
Procedure, shortened: as §1

[7] = compound: C1CCN(C1)C(=O)NC2=CC=CC(=C2)NC3=NC=C(C(=N3)NCCC4=CN=CN4)Br
Procedure, shortened: as §1

[8] = compound: C1CN(CCC1(CC2=CC=C(C=C2)Cl)N)C3=NC=NC4=C3C=CN4
Procedure, shortened: as §1

IRAK-1-4 Inhibitor I = compound: C1COCCN1CCN2C3=CC=CC=C3N=C2NC(=O)C4=CC(=CC=C4)[N+](=O)[O-] [IRAK-1-4 Inhibitor I]
Procedure, shortened: as §1

ibrutinib = compound: C=CC(=O)N1CCC[C@@H](n2nc(-c3ccc(Oc4ccccc4)cc3)c3c(N)ncnc32)C1 [ibrutinib]
Procedure, shortened: as §1

[9] = compound: CC(=O)c1cnc2ccc(-c3cc(Cl)c(O)c(Cl)c3)nc2c1N[C@H]1CC[C@H](CN(C)C)CC1
Procedure, shortened: as §1

ralimetinib = compound: CC(C)(C)Cn1c(N)nc2ccc(-c3[nH]c(C(C)(C)C)nc3-c3ccc(F)cc3)nc21 [ralimetinib]
Procedure, shortened: as §1

[10] = compound: CC(C)(O)CC(=O)NCCn1ccc2ncnc(Nc3ccc(Oc4cccc(C(F)(F)F)c4)c(Cl)c3)c21
Procedure, shortened: as §1

[11] = compound: CC(C)C1=C2N=C(C=C(N2N=C1)NCC3=CC=CC=C3)NCCCCCCN
Procedure, shortened: as §1

[12] = compound: CC1=C(C(CC(=O)N1)C2=CC=C(C=C2)C(F)(F)F)C(=O)NC3=C(C=C4C(=C3)C=NN4)F
Procedure, shortened: as §1

[13] = compound: CC1=C(C2=C(C=C1)C(=O)C3=CC=CC=C3N2CCCN)C
Procedure, shortened: as §1

[14] = compound: CC1=C(C=C(C=C1)NC(=O)C2=CC(=CC=C2)C(C)(C)C#N)NC3=CC4=C(C=C3)N=CN(C4=O)C
Procedure, shortened: as §1

[15] = compound: CC1=C(C=C(C=C1)NC(=O)C2=CC(=CC=C2)N(C)C)NC(=O)C3=CC=C(C=C3)O
Procedure, shortened: as §1

[16] = compound: CC1=CC=C(C=C1)SC2=C3C=C(SC3=CN=C2)C(=O)N
Procedure, shortened: as §1

Measured: log2 fold change

ISCA1 isoform 2 (UniProt Q9BUE6)
Sequence of UniProt Q9BUE6 (Q9BUE6 whole entry, looked up): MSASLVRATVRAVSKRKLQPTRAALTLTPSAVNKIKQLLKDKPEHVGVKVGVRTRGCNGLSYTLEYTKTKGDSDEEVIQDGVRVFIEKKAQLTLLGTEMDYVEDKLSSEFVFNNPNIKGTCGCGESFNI
inactive: erlotinib -0.025 | [1] -0.036 | [2] 0.021 | [3] -0.007 | [4] -0.04 | [5] -0.033 | [6] -0.013 | [7] 0.003 | [8] -0.031 | IRAK-1-4 Inhibitor I 0.031 | ibrutinib 0.049 | [9] -0.001 | ralimetinib 0.04 | [10] -0.028 | [11] -0.069 | [12] -0.276 | [13] -0.006 | [14] 0.031 | [15] -0.029 | [16] -0.016

HNRNPAB isoform 3 (UniProt Q99729)
Sequence of UniProt Q99729 (Q99729 whole entry, looked up): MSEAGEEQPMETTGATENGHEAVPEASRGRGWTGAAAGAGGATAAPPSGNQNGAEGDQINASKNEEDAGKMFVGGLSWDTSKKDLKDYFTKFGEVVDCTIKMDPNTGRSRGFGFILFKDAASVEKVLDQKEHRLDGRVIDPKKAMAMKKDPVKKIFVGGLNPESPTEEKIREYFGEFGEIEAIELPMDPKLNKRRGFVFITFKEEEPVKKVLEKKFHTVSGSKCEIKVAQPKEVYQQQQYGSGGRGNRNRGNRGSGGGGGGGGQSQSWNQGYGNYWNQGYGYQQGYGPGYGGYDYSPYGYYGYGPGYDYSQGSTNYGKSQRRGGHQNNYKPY
inactive: erlotinib -0.032 | [1] -0.214 | [2] 0.017 | [3] -0.007 | [4] 0.002 | [5] -0.001 | [6] -0.012 | [7] 0.003 | [8] 0 | IRAK-1-4 Inhibitor I 0.009 | ibrutinib -0.029 | [9] -0.159 | ralimetinib -0.037 | [10] 0.006 | [11] -0.007 | [12] 0.055 | [13] -0.003 | [14] -0.01 | [15] -0.013 | [16] 0

HAUS5 (UniProt O94927)
Sequence of UniProt O94927 (O94927 whole entry, looked up): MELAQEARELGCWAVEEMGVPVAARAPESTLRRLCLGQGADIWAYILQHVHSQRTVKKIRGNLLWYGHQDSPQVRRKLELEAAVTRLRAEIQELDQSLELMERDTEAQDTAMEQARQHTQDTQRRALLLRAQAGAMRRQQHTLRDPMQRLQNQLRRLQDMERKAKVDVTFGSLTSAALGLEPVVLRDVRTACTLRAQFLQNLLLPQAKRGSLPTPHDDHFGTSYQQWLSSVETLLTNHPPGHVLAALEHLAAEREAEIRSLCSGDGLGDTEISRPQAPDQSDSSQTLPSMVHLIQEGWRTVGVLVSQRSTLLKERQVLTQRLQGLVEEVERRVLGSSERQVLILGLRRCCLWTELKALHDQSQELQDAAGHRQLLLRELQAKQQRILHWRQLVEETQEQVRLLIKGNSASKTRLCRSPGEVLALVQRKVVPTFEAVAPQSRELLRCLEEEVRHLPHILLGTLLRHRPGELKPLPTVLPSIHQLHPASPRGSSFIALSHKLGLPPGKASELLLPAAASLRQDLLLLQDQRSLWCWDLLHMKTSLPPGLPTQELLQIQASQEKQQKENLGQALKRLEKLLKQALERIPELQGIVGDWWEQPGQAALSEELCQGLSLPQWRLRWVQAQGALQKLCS
inactive: erlotinib 0.046 | [1] 0.021 | [2] -0.071 | [3] -0.015 | [4] -0.045 | [5] -0.009 | [6] 0.113 | [7] 0.031 | [8] -0.017 | IRAK-1-4 Inhibitor I 0.033 | ibrutinib 0 | [9] 0.002 | ralimetinib 0.034 | [10] 0.017 | [11] 0.027 | [12] -0.027 | [13] 0 | [14] 0 | [15] 0.033 | [16] 0.021

HAUS4 (UniProt Q9H6D7)
Sequence of UniProt Q9H6D7 (Q9H6D7 whole entry, looked up): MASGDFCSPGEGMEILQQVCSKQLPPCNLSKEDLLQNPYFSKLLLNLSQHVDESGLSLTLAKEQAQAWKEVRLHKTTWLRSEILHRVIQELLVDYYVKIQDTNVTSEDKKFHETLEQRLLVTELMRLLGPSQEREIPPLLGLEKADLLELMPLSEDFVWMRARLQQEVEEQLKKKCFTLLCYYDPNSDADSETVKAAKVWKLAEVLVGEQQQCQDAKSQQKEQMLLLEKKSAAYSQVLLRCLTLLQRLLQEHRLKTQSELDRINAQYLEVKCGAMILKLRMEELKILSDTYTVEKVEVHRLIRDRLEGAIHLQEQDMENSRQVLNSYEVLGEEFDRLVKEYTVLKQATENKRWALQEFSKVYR
inactive: erlotinib 0.012 | [1] -0.029 | [2] -0.036 | [3] 0.064 | [4] -0.003 | [5] 0.015 | [6] -0.015 | [7] -0.025 | [8] -0.007 | IRAK-1-4 Inhibitor I -0.016 | ibrutinib 0.04 | [9] -0.033 | ralimetinib 0.003 | [10] 0.01 | [11] -0.004 | [12] 0.006 | [13] -0.016 | [14] -0.008 | [15] 0.057 | [16] -0.01

HMGN4 (UniProt O00479)
inactive: erlotinib 0.015 | [1] 0.238 | [2] 0.063 | [3] -0.056 | [4] 0.017 | [5] 0.048 | [6] 0.293 | [7] 0.201 | [8] -0.044 | IRAK-1-4 Inhibitor I -0.046 | ibrutinib -0.067 | [9] 0.051 | ralimetinib -0.249 | [10] 0 | [11] -0.097 | [12] -0.011 | [13] 0.016 | [14] -0.014 | [15] -0.077 | [16] 0.022

GSTM2 (UniProt P28161)
Sequence of UniProt P28161 (P28161 whole entry, looked up): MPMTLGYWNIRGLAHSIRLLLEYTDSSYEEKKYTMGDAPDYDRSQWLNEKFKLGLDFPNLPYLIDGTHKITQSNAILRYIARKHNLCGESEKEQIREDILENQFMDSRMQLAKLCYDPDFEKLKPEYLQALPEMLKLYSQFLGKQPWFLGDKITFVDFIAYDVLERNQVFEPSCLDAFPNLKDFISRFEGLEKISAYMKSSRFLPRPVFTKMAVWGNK
inactive: erlotinib -0.083 | [1] 0.041 | [2] -0.038 | [3] -0.007 | [4] 0.079 | [5] -0.008 | [6] -0.012 | [7] -0.021 | [8] -0.054 | IRAK-1-4 Inhibitor I 0.037 | ibrutinib 0.081 | [9] 0.009 | ralimetinib -0.006 | [10] -0.067 | [11] -0.021 | [12] -0.119 | [13] -0.033 | [15] 0.004 | [16] -0.021

HAUS8 (UniProt Q9BT25)
Sequence of UniProt Q9BT25 (Q9BT25 whole entry, looked up): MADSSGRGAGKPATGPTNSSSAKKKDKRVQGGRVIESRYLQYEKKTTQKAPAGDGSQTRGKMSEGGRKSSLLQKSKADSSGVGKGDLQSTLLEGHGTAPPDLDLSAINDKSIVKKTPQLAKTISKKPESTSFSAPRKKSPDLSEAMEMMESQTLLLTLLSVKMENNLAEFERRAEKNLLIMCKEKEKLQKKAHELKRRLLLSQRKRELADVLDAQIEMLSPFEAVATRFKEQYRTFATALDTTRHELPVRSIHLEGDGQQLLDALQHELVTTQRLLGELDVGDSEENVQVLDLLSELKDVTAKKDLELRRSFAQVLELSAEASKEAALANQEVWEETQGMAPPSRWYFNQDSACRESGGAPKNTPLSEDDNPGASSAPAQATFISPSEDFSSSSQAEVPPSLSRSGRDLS
inactive: erlotinib 0.007 | [1] -0.007 | [2] 0.007 | [3] 0.016 | [4] -0.06 | [5] -0.029 | [6] 0.142 | [7] 0.001 | [8] 0.062 | IRAK-1-4 Inhibitor I 0.015 | ibrutinib 0.049 | [9] -0.01 | ralimetinib 0.054 | [10] 0.011 | [11] -0.012 | [12] -0.044 | [13] -0.062 | [14] 0.003 | [15] 0.033 | [16] 0.036

GTF2A1 (UniProt P52655)
Sequence of UniProt P52655 (P52655 whole entry, looked up): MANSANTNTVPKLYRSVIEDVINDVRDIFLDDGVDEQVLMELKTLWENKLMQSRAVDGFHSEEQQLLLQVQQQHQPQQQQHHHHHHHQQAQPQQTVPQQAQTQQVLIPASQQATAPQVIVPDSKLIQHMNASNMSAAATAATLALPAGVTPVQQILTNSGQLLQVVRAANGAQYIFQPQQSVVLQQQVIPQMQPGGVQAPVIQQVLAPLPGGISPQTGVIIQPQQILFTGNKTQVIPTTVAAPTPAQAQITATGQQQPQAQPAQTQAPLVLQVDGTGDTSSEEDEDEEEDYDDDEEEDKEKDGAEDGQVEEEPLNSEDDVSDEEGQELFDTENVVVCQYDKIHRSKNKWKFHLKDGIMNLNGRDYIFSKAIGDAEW
inactive: erlotinib 0.031 | [1] -0.008 | [2] 0.015 | [3] 0.026 | [4] -0.01 | [5] -0.038 | [6] -0.061 | [7] -0.04 | [8] -0.01 | IRAK-1-4 Inhibitor I 0.033 | ibrutinib -0.009 | [9] -0.046 | ralimetinib 0.015 | [10] -0.016 | [11] -0.036 | [12] -0.069 | [13] -0.021 | [14] -0.013 | [15] 0.008 | [16] -0.014

HSPA14 (UniProt Q0VDF9)
Sequence of UniProt Q0VDF9 (Q0VDF9 whole entry, looked up): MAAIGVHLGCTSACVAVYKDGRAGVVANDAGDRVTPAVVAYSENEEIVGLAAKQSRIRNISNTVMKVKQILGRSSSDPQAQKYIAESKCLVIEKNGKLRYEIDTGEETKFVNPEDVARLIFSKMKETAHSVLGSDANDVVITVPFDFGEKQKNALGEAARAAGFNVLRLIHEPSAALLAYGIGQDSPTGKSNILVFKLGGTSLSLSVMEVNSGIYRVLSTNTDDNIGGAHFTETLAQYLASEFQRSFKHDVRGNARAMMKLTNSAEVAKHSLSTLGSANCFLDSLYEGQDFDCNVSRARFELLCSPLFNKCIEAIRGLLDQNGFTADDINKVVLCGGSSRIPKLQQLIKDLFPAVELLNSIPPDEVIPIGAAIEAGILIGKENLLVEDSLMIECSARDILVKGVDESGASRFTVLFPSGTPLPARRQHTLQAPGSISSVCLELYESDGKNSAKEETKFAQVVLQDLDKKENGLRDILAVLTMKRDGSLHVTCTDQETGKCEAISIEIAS
inactive: erlotinib 0.014 | [1] 0.025 | [2] -0.009 | [3] 0.009 | [4] 0.012 | [5] 0.049 | [6] -0.035 | [7] 0.018 | [8] 0.014 | IRAK-1-4 Inhibitor I 0.003 | ibrutinib 0.004 | [9] -0.008 | ralimetinib 0.009 | [10] -0.013 | [11] -0.032 | [12] -0.02 | [13] -0.009 | [14] -0.012 | [15] 0.033 | [16] 0.004
